Results taken from PubChem BioAssay.
Calls of active or inactive are those of the source. Unless noted, the rule behind the calls is not given here.

Assays:
[1] = A549 cell viability effects, profiling panel, calcein-AM fluorescence, 48 h, basal (AID 1162); conditions: higher = more signal; note: test concentration not given here
[2] = adipocyte viability effects, profiling panel, cell-based, 3T3-L1 adipocytes, calcein-AM fluorescence, 48 h, basal (AID 1163); conditions: 3T3-L1 adipocytes viability, higher = more signal; note: test concentration not given here
[3] = HepG2 cell viability effects, profiling panel, calcein-AM fluorescence, 48 h, basal (AID 1164); conditions: higher = more signal; note: test concentration not given here
[4] = MM1S cell viability effects, profiling panel, calcein-AM fluorescence, 48 h, basal (AID 1165); conditions: higher = more signal;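 note: viability of MM1S multiple myeloma cells under basal unstimulated conditions; test concentration not given here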
[5] = basal RPMI8226 viability, no added stimulus, profiling panel, cell-based, calcein-AM fluorescence, 48 h, PK04 Diversity Set (AID 1166); conditions: RPMI8226 myeloma viability, higher = more signal;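 note: cells grown under basal conditions without added stimulus; test concentration not given here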
[6] = basal HepG2 mitochondrial membrane potential changes, profiling panel, cell-based, JC-1 fluorescence, 24 h, 100 nL compound (AID 1167); conditions: higher = more signal; note: test concentration not given here
[7] = basal 3T3-L1 adipocyte mitochondrial potential changes, profiling panel, cell-based, JC-1 fluorescence, 3T3-L1 adipocytes, 24 h, 100 nL compound (AID 1168); conditions: JC-1 mitochondrial fluorescence, higher = more signal, called active from +8 up or from −8 down; note: test concentration not given here
[8] = basal RPMI8226 mitochondrial membrane potential changes, profiling panel, cell-based, JC-1 fluorescence, 24 h, 100 nL compound (AID 1169); conditions: RPMI8226 myeloma, JC-1 mitochondrial potential fluorescence, higher = more signal; note: test concentration not given here
[9] = basal MM1S mitochondrial membrane potential changes, profiling panel, cell-based, JC-1 fluorescence, 24 h, 100 nL compound (AID 1170); conditions: higher = more signal; note: test concentration not given here
[10] = A549 lung cancer cell viability effects, profiling panel, resazurin fluorescence, 24 h, PK04 Diversity Set (AID 1171); conditions: higher = more signal, called active from +8 up or from −8 down; note: test concentration not given here
[11] = HepG2 liver cancer cell viability effects, profiling panel, resazurin fluorescence, 24 h, PK04 Diversity Set (AID 1172); conditions: higher = more signal; note: test concentration not given here
[12] = basal S. cerevisiae growth modulation, no modifier, primary screen, OD600, strain BY4716, 24 h, basal condition (AID 1173); conditions: OD600, 24 h, higher = more signal, called active from +8 up or from −8 down
[13] = MM1S myeloma cell viability, profiling panel, resazurin fluorescence, basal, 24 h, PK04 Diversity Set (AID 1174); conditions: higher = more signal, called active from +8 up or from −8 down;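 note: MM1S multiple myeloma cell line; test concentration not given here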
[14] = molecular target: Dihydroorotate dehydrogenase (quinone), mitochondrial (Plasmodium falciparum (isolate 3D7)) (UniProt Q08210); test: PfDHODH enzyme inhibitors, primary screen, biochemical, C-terminal His tag, absorbance 600 nm (AID 1175); conditions: DCIP absorbance 600 nm, higher = more signal, called active from +8 up or from −8 down;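 note: recombinant parasite enzyme with a five histidine tag at its C terminus; test concentration not given here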
[15] = P. aeruginosa biofilm formation inhibitors, primary screen, strain PAO1, LB-PBS medium, absorbance 600 nm (AID 1176); note: test concentration not given here; conditions: P. aeruginosa PAO1 growth/biofilm, A600, 12 h; higher = more signal
[16] = S. cerevisiae RM11-1a growth modifiers, primary screen, strain RM11-1a, OD600, basal, 24 h (AID 1177); conditions: OD600, 24 h, higher = more signal, called active from +8 up or from −8 down;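 note: cultures grown under basal conditions with no added stressor; test concentration not given here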
[17] = E. coli acrAB mutant growth effects, primary screen, E. coli filamentation inducers, strain DRC39, OD650, 24 h (AID 1178); conditions: higher = more signal, called active from +8 up or from −8 down;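 note: growth measured as culture turbidity by optical density at 650 nm; test concentration not given here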
[18] = E. coli acrAB mutant growth effects, primary screen, E. coli filamentation inducers, strain DRC39, OD650, 48 h (AID 1179);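 note: screen aims at cell division blockers that make cells filament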; conditions: E. coli DRC39 delta-acrAB growth, higher = more signal, called active from +8 up or from −8 down
[19] = RPMI8226 myeloma cell viability, profiling panel, resazurin fluorescence, basal, 24 h, PK04 Diversity Set (AID 1180); conditions: higher = more signal;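 note: RPMI8826 multiple myeloma cell line at 5000 cells per well; test concentration not given here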
[20] = molecular target: E3 ubiquitin-protein ligase XIAP (Homo sapiens) (UniProt P98170); test: XIAP binders, primary screen, biophysical, small-molecule microarray, fluorescence 635 nm (AID 1181); conditions: small-molecule microarray binding, higher = more signal;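 note: score merges 667 nm emission and signal to noise over triplicate slides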
Chain of E3 ubiquitin-protein ligase XIAP (Homo sapiens) (P98170 whole entry, looked up): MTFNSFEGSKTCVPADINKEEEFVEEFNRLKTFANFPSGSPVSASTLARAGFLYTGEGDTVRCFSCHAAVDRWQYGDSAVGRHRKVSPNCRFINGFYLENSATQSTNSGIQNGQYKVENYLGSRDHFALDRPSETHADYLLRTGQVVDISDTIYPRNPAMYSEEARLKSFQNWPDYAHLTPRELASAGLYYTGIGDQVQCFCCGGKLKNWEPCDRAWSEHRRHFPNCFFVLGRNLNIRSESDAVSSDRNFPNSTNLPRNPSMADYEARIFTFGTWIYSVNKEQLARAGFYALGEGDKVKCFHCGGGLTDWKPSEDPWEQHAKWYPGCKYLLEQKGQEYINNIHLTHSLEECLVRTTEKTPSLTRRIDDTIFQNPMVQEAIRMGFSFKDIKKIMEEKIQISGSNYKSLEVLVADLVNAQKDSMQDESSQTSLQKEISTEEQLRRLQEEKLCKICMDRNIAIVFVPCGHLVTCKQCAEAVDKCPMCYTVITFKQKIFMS

Chain of Dihydroorotate dehydrogenase (quinone), mitochondrial (Plasmodium falciparum (isolate 3D7)) (Q08210 whole entry, looked up): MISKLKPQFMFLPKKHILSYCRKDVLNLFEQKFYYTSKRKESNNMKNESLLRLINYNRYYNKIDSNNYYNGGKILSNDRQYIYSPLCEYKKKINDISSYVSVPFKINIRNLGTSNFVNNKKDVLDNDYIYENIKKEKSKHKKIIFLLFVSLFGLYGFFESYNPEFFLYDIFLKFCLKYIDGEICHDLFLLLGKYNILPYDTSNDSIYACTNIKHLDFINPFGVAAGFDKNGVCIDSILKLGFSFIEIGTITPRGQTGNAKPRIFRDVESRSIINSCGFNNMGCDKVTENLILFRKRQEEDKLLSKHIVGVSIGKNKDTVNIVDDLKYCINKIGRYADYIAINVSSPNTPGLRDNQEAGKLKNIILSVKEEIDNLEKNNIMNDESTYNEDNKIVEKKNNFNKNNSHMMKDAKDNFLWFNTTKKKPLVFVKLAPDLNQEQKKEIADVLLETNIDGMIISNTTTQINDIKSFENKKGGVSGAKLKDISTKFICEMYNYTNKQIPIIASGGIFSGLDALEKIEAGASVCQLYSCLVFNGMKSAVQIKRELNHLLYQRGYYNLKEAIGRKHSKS

SMILES	z-score [1]	z-score [2]	z-score [3]	z-score [4]	z-score [5]	z-score [6]	z-score [7]	z-score [8]	z-score [9]	z-score [10]	z-score [11]	z-score [12]	z-score [13]	composite z-score [14]	z-score [15]	z-score [16]	z-score [17]	z-score [18]	z-score [19]	composite z-score [20]
CC(=O)OC[C@H]1O[C@H](CC=NO[C@H](C)c2cn([C@H](CO)Cc3ccccc3)nn2)C=C[C@@H]1OC(C)=O	-0.404	-0.857	-0.0224	-0.955	-1.94	-0.485	-0.963 (inactive)	0.013	0.186	0.322 (inactive)	0.242	1.53 (inactive)	-0.376 (inactive)	0.53 (inactive)	0.642 (inactive)	1.57 (inactive)	-0.182 (inactive)	-0.554 (inactive)	0.103	0.699
CCOC(=O)[C@H](CC(C)C)NC(=O)CCC1CC(OC(=O)NCc2ccc3c(c2)OCO3)CC2(CCCC(COC(=O)NCC(c3ccccc3)c3ccccc3)O2)O1 (stereo not given in full)	-0.338	-0.335	-0.312	-3.41	0.592	-0.106	0.604 (inactive)	-0.828	0.0369	0.577 (inactive)	0.842	0.724 (inactive)	0.56 (inactive)	0.125 (inactive)	-0.306 (inactive)	0.786 (inactive)	0.304 (inactive)	0.321 (inactive)	0.509	-0.17
COC(=O)CC=C[C@@H](C)[C@@H](C=NO[C@@H](C)c1cc(-c2c(C)cc(C)cc2C)no1)NS(=O)(=O)c1ccc(C)cc1	-0.985	0.885	-0.145	0.236	-1.75	-0.189	-1.08 (inactive)	0.634	-0.147	0.298 (inactive)	0.245	-0.358 (inactive)	-0.019 (inactive)	-2.27 (inactive)	-0.998 (inactive)	-0.2 (inactive)	-1.1 (inactive)	-1.55 (inactive)	-0.33	-0.169
C=CC[C@@H]1C=C[C@H](ON=C[C@@H](C)[C@H](OCc2ccccc2)C(C)C)[C@@H](CO)O1	-0.475	-0.162	-0.746	-1.55	-0.958	-1.94	-0.87 (inactive)	-0.419	-0.874	0.0506 (inactive)	0.0253	-5.6 (inactive)	-0.865 (inactive)	-0.408 (inactive)	0.241 (inactive)	-0.62 (inactive)	-0.295 (inactive)	-0.238 (inactive)	-0.183	-0.138
Cc1cc2c(nc1C)CCCCN2CC(C)ON=C1[C@H]2CCn3c(=O)n(-c4ccccc4)c(=O)n3[C@H]2[C@H](O)[C@@H]2O[C@H]12 (stereo not given in full)	-0.333	-0.0663	0.305	-0.767	-1.21	-0.439	-0.521 (inactive)	0.407	-0.974	-1.53 (inactive)	-1.22	-0.683 (inactive)	-3.13 (inactive)	-0.498 (inactive)	-0.525 (inactive)	0.722 (inactive)	0.588 (inactive)	1.2 (inactive)	-0.459	-0.327
